In all, about 220,000 compounds went through this assay and about 830 (0.38%) were called active. Only a selection was taken, and actives are over-represented in it overall. Values without a mark were called inactive. No rule for the calls is given here.
Molecular target: Regulator of G-protein signaling 16 (Homo sapiens) + Guanine nucleotide-binding protein G(o) subunit alpha (Homo sapiens) (UniProt O15492+P09471)
Assay: RGS16-Galphao interaction inhibitors and enhancers – biochemical, human proteins, multiplexed bead flow cytometry, primary screen (AID 1441);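 also: Galphao activated by GDP with aluminum fluoride before binding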
Settings: bead-based flow cytometry RGS16-Galphao binding, fluorescence; at 10 µM; actives lie on both sides

Regulator of G-protein signaling 16 (Homo sapiens) + Guanine nucleotide-binding protein G(o) subunit alpha (Homo sapiens), sequence (O15492 whole entry, looked up): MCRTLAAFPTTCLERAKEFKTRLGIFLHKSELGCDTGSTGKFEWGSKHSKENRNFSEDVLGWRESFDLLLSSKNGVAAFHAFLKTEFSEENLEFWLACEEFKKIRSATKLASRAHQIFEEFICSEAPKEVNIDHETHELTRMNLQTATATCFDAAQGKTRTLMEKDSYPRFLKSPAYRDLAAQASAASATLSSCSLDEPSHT
Regulator of G-protein signaling 16 (Homo sapiens) + Guanine nucleotide-binding protein G(o) subunit alpha (Homo sapiens), sequence (P09471 whole entry, looked up): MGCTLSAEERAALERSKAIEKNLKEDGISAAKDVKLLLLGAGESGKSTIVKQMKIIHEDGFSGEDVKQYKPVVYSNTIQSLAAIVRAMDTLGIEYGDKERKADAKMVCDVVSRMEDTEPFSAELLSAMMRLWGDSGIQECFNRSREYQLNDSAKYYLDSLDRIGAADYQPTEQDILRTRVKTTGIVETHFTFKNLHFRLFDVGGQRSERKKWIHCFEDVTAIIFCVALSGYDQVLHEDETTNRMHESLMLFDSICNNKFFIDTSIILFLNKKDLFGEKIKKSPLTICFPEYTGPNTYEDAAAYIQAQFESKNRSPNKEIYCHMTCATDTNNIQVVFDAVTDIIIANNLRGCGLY

| Structure (SMILES) | binding response (% of control) |
| --- | --- |
| CC(C)N(CC#CCC1(O)c2ccccc2-c2ccccc21)C(C)C | 180% [activator] (active) |
| COc1ccc(CN2C(=O)NC(=O)/C(=C\c3ccc(OC)c(OC)c3OC)C2=O)cc1 | 97.6% |
| O=[N+]([O-])c1ccc(C2C3C(c4ccccc4)=NC4(CCCCC4)N32)cc1 (stereo not given) | 100% |
| CCOC(=O)C1(Cc2ccc(Cl)cc2)CCN(C(C)CCn2cccn2)CC1 (stereo not given) | 102% |
| CCOC(=O)c1c(-c2ccccc2)oc2ccc(OC(=O)N(C)C)cc12 | 116% |
